hgDAF-12 ag: agonists of H. glycines DAF-12 nuclear receptor | HEK293 GAL4-hgDAF12 UAS-luciferase reporter, agonist luminescence; normalized to butyrate control | activation, % at 6.8 µM | 370,000 tested, 1.8% active | AID 687014;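 active means activation above a cutoff set at the mean of all screened compounds plus 3 SD, cut at about 10% in these data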;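 further: 0% = DMSO wells and 100% = sodium butyrate wells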
Wnt bcat act: activates Wnt/beta-catenin signaling in a reporter cell assay. 300,000 tested, 1.2% active. activator, plate reader. AID 743398. activation, % at 9.35 µM; in the data active means activation above about 30%, passing the limit was not always enough;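 further: 0% = neutral control wells and 100% = positive control wells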
hcDAF12 agonist: activators of H. contortus DAF-12 nuclear receptor. AID 652067. 370,000 tested, 1.4% active. HEK293 hcDAF-12 lit1-tk-luc reporter, luminescence; 0% DMSO, 100% Δ7-dafachronic acid. activation, % at 6.8 µM;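 active means activation above the mean of all tested compounds plus 3 SD, cut at about 5.5% in these data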;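 further: 100% = response to 3 µM Δ7-dafachronic acid high control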
ssDAF-12 act: S. stercoralis DAF-12 activation, primary screen. HEK293 ssDAF-12/GRIP1 lit1-tk-luc reporter, luminescence; % of 3 µM dafachronic acid response. activation, % at 6.8 µM. 370,000 tested, 1% active. AID 652126;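 active means activation above the mean over all tested compounds plus 3 SD, cut at about 0.9% in these data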;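 further: 0% = DMSO-only wells and 100% = 3 µM delta7-dafachronic acid wells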
esBAF inh: blocks esBAF chromatin remodeling in mouse ES cells. Bmi1-luciferase knock-in reporter, 24 h; 100% = twice the neutral-well signal. reporter increase, % at 12.5 µM. 350,000 tested, 2% active; in the data active means activation above about 40%;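 further: 0% = median of the plate's neutral control wells and 100% = double that signal; a rise in the Bmi1 reporter signal indicates esBAF inhibition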
DAX1 inh: inhibitors of DAX1 repression of SF-1 activated StAR promoter | HEK293T StAR-luciferase reporter, SF-1/DAX-1 repression relief | inhibition, % at 6.8 µM | 370,000 tested, 1.1% active | AID 652010;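 active means inhibition above the mean over all tested compounds plus 3 SD, cut at about 3.6% in these data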;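 further: 0% = DAX-1 cells with DMSO and 100% = cells lacking DAX-1 with DMSO; higher inhibition means more luminescence from relief of DAX-1 repression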
Active calls of the source: *. Shown are actives, neighbours in structure and some others; about 4.2% of the full set was active somewhere.

What do the screens show for `C[C@H](CO)N1C[C@H](C)[C@H](CN(C)CC2CCCCC2)Oc2ccc(NC(=O)Cn3cnnn3)cc2C1=O`?
esBAF inh: 0

What do the screens show for `CO[C@H]1CN(C)C(=O)c2cc(NC(=O)c3cc(C)on3)ccc2OC[C@H](C)N(C(=O)C2CC2)C[C@H]1C`?
esBAF inh: 2

What do the screens show for `CCOc1cc(/C=C2\N=C(C)OC2=O)cc(Br)c1OCCc1ccccc1`?
hgDAF-12 ag: 1; Wnt bcat act: -1; hcDAF12 agonist: 4; ssDAF-12 act: -1; esBAF inh: 4; DAX1 inh: 1

Results for CCC1(c2ccc(Cl)cc2)NC(=S)N(c2ccccc2)N1 (stereo unspecified) ?
hgDAF-12 ag: 7; Wnt bcat act: -2; hcDAF12 agonist: 5.7*; ssDAF-12 act: 1; esBAF inh: 11; DAX1 inh: 1

What do the screens show for `CC(C)(C)OC(=O)N/N=C\C=C\c1ccc2c(c1)OCO2`?
hgDAF-12 ag: 13*; Wnt bcat act: 55*; hcDAF12 agonist: 2; ssDAF-12 act: 0; DAX1 inh: 2

What do the screens show for `O=C(Nc1ccccc1N1CCOCC1)c1ccc2ccccc2c1`?
hgDAF-12 ag: 4; Wnt bcat act: 5; hcDAF12 agonist: 3; ssDAF-12 act: 0; esBAF inh: 55*; DAX1 inh: 0

How did CC(=O)c1c(C)[nH]c(C(=O)OCc2c(F)cccc2Cl)c1C do in these assays?
hgDAF-12 ag: -4; Wnt bcat act: -3; hcDAF12 agonist: -4; ssDAF-12 act: -2; esBAF inh: 12; DAX1 inh: -2

Results for Cc1ccc(N2CC(C(=O)Nc3ccc4c(c3)OCCO4)CC2=O)cc1 (stereo unspecified) ?
hgDAF-12 ag: -7; Wnt bcat act: 30*; hcDAF12 agonist: -1; ssDAF-12 act: -1; esBAF inh: -11; DAX1 inh: -1

How did COc1ccc(S(=O)(=O)Nc2ccc3c(c2)CC(=O)N([C@H](C)CO)C[C@@H](C)[C@H](CN(C)S(C)(=O)=O)O3)cc1 do in these assays?
esBAF inh: 0

Results for Cc1cccc(Cl)c1NC(=O)N1CCCN(c2nc3ccc(Cl)cc3s2)CC1 ?
hgDAF-12 ag: -6; Wnt bcat act: 0; hcDAF12 agonist: -5; ssDAF-12 act: -3; esBAF inh: 15; DAX1 inh: -1

Results for COC(=O)c1ccc(N2CCCCC2)c(N)c1 ?
hgDAF-12 ag: 6; Wnt bcat act: 16; hcDAF12 agonist: 2; ssDAF-12 act: -1; esBAF inh: 58*; DAX1 inh: 3.7*

What do the screens show for `Cn1cccc1C(=O)OCC(=O)c1cc2ccccc2o1`?
hgDAF-12 ag: 6; Wnt bcat act: 34*; hcDAF12 agonist: 0; ssDAF-12 act: -1; esBAF inh: 14; DAX1 inh: 1

What do the screens show for `Cc1cc(C)c2c(N)c(C(=O)Nc3ccccc3F)sc2n1`?
hgDAF-12 ag: 11*; Wnt bcat act: 20; hcDAF12 agonist: 2; ssDAF-12 act: -1; esBAF inh: 50*; DAX1 inh: 2

What do the screens show for `CN(C)C(=O)c1nc2ccccc2s1`?
hgDAF-12 ag: 5; hcDAF12 agonist: 6.5*; ssDAF-12 act: 0; esBAF inh: 33; DAX1 inh: 1

How did CC1CCC/C(=N\NS(=O)(=O)c2ccccc2)C1 (stereo unspecified) do in these assays?
hgDAF-12 ag: 1; Wnt bcat act: 2; hcDAF12 agonist: -1; ssDAF-12 act: -2; DAX1 inh: 0

What do the screens show for `CCC(=O)N[C@H]1CC[C@@H](CCNC(=O)Nc2ccc(C(F)(F)F)cc2)O[C@@H]1CO`?
esBAF inh: 1

Results for CC1Cc2ccccc2N1C(=O)CSc1ncc(-c2ccc(F)cc2)n1C (stereo unspecified) ?
hgDAF-12 ag: 8; Wnt bcat act: 59*; hcDAF12 agonist: -1; ssDAF-12 act: -1; esBAF inh: 12; DAX1 inh: 0

Results for O=C([C@H]1[C@H](CO)[C@H]2Cn3c(cccc3=O)[C@H]2N1CCC(F)(F)F)N1CCCCC1 ?
esBAF inh: 3

What do the screens show for `CC(=O)Nc1ccc(CNc2ncnc3ccc(-c4c(C)noc4C)cc23)cc1`?
hgDAF-12 ag: -1; Wnt bcat act: 22; hcDAF12 agonist: 6.3*; ssDAF-12 act: 1.2*; esBAF inh: 12; DAX1 inh: 2

Results for O=C(Nc1ccc(NC(=O)c2cccs2)cc1)c1ccccc1 ?
hgDAF-12 ag: 8; Wnt bcat act: 13; hcDAF12 agonist: 1; ssDAF-12 act: -1; esBAF inh: 48*; DAX1 inh: 0

Results for COc1ccc2c(c1)O/C(=C\c1sccc1C)C2=O ?
hgDAF-12 ag: 11*; hcDAF12 agonist: 2; ssDAF-12 act: -1; esBAF inh: 42*; DAX1 inh: 0

What do the screens show for `N/C(=N\OC(=O)c1ccc(Cl)cc1Cl)c1ccccn1`?
hgDAF-12 ag: -11; Wnt bcat act: -16; hcDAF12 agonist: -2; ssDAF-12 act: -2; DAX1 inh: 0

How did Cc1ccc2c(c1)COc1c3ccc(C(=O)O)cc3nn1-2 do in these assays?
hgDAF-12 ag: 5; Wnt bcat act: -1; hcDAF12 agonist: 3; ssDAF-12 act: 0; esBAF inh: 2; DAX1 inh: 0

What do the screens show for `Cc1ccc(C(=O)NC(=S)Nc2cccnc2Cl)cc1`?
hgDAF-12 ag: 12*; Wnt bcat act: 41*; hcDAF12 agonist: 4; ssDAF-12 act: 0; esBAF inh: 23; DAX1 inh: 2

Results for CCCCCn1cnc2sc(-c3ccccc3)cc2c1=O ?
hgDAF-12 ag: 4; Wnt bcat act: 22; hcDAF12 agonist: 0; ssDAF-12 act: -1; esBAF inh: 82*; DAX1 inh: 1

How did COc1ccc(NC(=O)COC(=O)CC2CCCC2)cc1 do in these assays?
hgDAF-12 ag: 3; Wnt bcat act: 0; hcDAF12 agonist: -1; ssDAF-12 act: 1.2*; DAX1 inh: -1

How did COc1cc(CNC(=O)c2cccc(COc3ccc(Cl)cc3)c2)cc(OC)c1 do in these assays?
hgDAF-12 ag: 7; Wnt bcat act: 18; hcDAF12 agonist: 1; ssDAF-12 act: -1; DAX1 inh: 2

Results for CCCNC(=O)C[C@H]1CC[C@H]2[C@H](COc3ccc(NC(=O)NCC)cc3C(=O)N2C)O1 ?
esBAF inh: 2

How did CO[C@H]1CN(C)C(=O)c2cc(NC(=O)c3ccno3)ccc2OC[C@@H](C)NC[C@@H]1C do in these assays?
esBAF inh: -2

Source: PubChem BioAssay
